# Assay outcomes (PubChem)
# Most compounds without a hit are left out; they make up all but 7% or so of the library.
# AHR act – AHR activators, primary screen, cell-based, luminescence, luciferase reporter, human; AID 2796, 2010; activation, % at 5 µM; AHR-responsive luciferase reporter cells; 2.5% of 320,000 active; Aryl hydrocarbon receptor (Homo sapiens), P35869; in the data active = activation above about 47%
# rCAG binder – binders of r(CAG) RNA repeats, primary screen, biochemical, fluorescence; r(CAG) RNA repeat, TO-PRO-1 dye displacement fluorescence; inhibition, % at 3 µM; 1.3% of 370,000 active;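 active = inhibition above the plate cutoff, the mean of all test compounds on that plate plus 3 SD, cut at about 35% in these data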;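 note: higher means more dye released from RNA so lower well fluorescence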
# ADAM17 inh – ADAM17 inhibitors, primary screen, biochemical, QFRET; Disintegrin and metalloproteinase domain-containing protein 17 (Homo sapiens), P78536; recombinant ADAM17, EDANS/DABCYL FRET peptide cleavage; 0.83% of 370,000 active; inhibition, % at 6.95 µM;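 active = inhibition above the mean of compounds lying between control limits plus 3 SD, set per campaign, cut at about 8.5% in these data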
# ADAM10 inh – human ADAM10 inhibitors, primary screen, biochemical, QFRET, HTS. Disintegrin and metalloproteinase domain-containing protein 10 (Homo sapiens), O14672. AID 720582, 2013. inhibition, % at 7 µM. 0.62% of 370,000 active. recombinant ADAM10, EDANS/DABCYL FRET peptide cleavage, 3 h;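 active = inhibition above a per-campaign cutoff equal to the mean of compounds falling between control-based bounds plus 3 SD, cut at about 20% in these data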
# NR3A LBD binder – binders of NR3A ligand-binding domain, primary screen, biophysical, differential scanning fluorimetry, uHTS; Glutamate receptor ionotropic, NMDA 3A (GRIN3A) ligand-binding domain; NR3A LBD differential scanning fluorimetry, Tm shift; 0% = protein alone, 100% = glycine-bound protein; Tm shift relative to glycine control, % at 25 µM; 2.5% of 340,000 active;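 active = melting temperature shift of at least 10% of the positive control shift, at one fixed dose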
# proKLK7 act – proKLK7 zymogen activators, primary screen, biochemical, fluorescence intensity; purified proKLK7, EDANS-DABCYL substrate fluorescence; 100% is mature enzyme control, 0% vehicle; 0.9% of 370,000 active; Kallikrein-7 (Homo sapiens), P49862; activation, % at 7 µM;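 active = activation above the mean of all tested compounds plus 3 SD, computed per campaign excluding outliers beyond control limits, cut at about 13% in these data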
# Target sequence (P49862 whole entry, looked up): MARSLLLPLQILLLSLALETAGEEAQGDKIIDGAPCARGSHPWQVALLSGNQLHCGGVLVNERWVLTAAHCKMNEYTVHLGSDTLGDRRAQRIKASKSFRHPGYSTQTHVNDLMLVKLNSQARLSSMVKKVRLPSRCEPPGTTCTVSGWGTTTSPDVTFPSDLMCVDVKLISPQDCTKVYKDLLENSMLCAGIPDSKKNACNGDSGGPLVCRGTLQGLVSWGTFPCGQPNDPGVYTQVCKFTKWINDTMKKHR
# A number is an active result; . = inactive; / = no result given.
SMILES,AHR act,rCAG binder,ADAM17 inh,ADAM10 inh,NR3A LBD binder,proKLK7 act
c1ccc(Oc2c3ccccc3nc3ccccc23)cc1,.,/,/,/,.,/
Cn1c(Cn2c(=O)sc3ccccc32)nnc1SCC(=O)Nc1ccc2c(c1)OCO2,59,.,.,.,.,.
O=C1c2cccc3cccc(c23)C(=O)N1OS(=O)(=O)c1ccc(Br)cc1,.,.,.,.,.,.
CC1CCCCN1C(=O)COC(=O)C1CCN(S(=O)(=O)c2ccc(Cl)c(C(F)(F)F)c2)CC1 (stereo not drawn),.,.,.,.,21,.
C[C@@H]1ON(C)[C@H]2C[C@H]3c4[nH]c5cccc(-c6ccccc6F)c5c4CCN3C(=O)[C@@H]12,/,.,.,.,/,.
CCN(CC)c1ccc2cc(-c3nnc(-c4ccccc4)o3)c(=O)oc2c1,.,.,.,.,32,.
CC1CCN(S(=O)(=O)c2nnc(NC(=O)c3cccc([N+](=O)[O-])c3)s2)CC1,.,/,/,/,11,/
COC(=O)c1cccc(Cn2ccc3ccc(-c4ccc5ccn(C(=O)c6ccc(C)cc6)c5c4)cc32)c1,/,.,.,.,/,.
C/C(=C\C(=O)c1ccc(F)cc1)NCc1ccc2c(c1)OCO2,.,.,.,.,14.5,.
FC(F)Sc1ccc(N=C2NN=C(c3ccc4c(c3)OCCO4)CS2)cc1,.,.,.,.,15,.
O=C(CSc1nnc(-c2ccncc2)n1Cc1ccco1)Nc1nc(-c2ccccc2)cs1,47.7,.,.,.,.,.
C=CCn1c(SCc2c(C)noc2C)nc2sc3c(c2c1=O)CCCC3,.,.,.,.,.,.
CCOc1ccccc1N(C(=O)CNC(=O)c1ccco1)C(C(=O)NC(C)(C)C)c1ccncc1 (stereo not drawn),.,.,.,.,395,.
CC(C)CN1C(=O)[C@]2(CC(=O)N(C)C2c2ccccc2)c2cc(-n3cc(CO)nn3)ccc21 (stereo partly drawn),/,.,.,.,/,.
O=C(Nc1ccccc1)Nc1cccc2cccnc12,70.9,.,.,.,13.4,.
CCC(C)(NC(=O)c1ccc2c(c1)OCO2)C(=O)NC1CCCCC1 (stereo not drawn),.,.,.,.,.,.
COc1cc(/C=N/NC(=O)c2nnn(-c3nonc3N)c2-c2cccs2)ccc1O,.,.,.,.,.,.
Cc1ccc(C(=O)NNC(=S)Nc2cccc(Cl)c2Cl)cc1[N+](=O)[O-],.,/,/,/,18,/
Cc1ccc(NS(=O)(=O)c2ccc(C(=O)NNC(=O)c3ccccc3O)cc2)cc1,.,.,.,.,10.0,.
CCCCNC(=O)C[C@H]1C[C@@]2(C(=O)OC)C(=C[C@H](COCc3ccccc3)O[C@@H]2C)N(Cc2ccco2)C1=O,/,.,.,.,/,.
Cc1ccc(CNC(=O)c2ccc(Cn3nc(C)c(Cl)c3C)o2)cc1,.,.,.,.,.,.
COC(=O)[C@H]1C[C@@]2(n3ccc4ccccc43)c3ccccc3N(S(=O)(=O)c3ccccc3)[C@H]2N1,/,.,.,.,/,.
COc1ccc(NC(=O)/C=C/c2cc(Br)ccc2OC)cc1,.,.,.,.,14.9,.
CCN1C(=O)/C(=C/C=C2/SCCN2C)SC1=S,.,.,.,.,.,.
CCCNC(=O)C1CCN(S(=O)(=O)c2ccc3[nH]c(=O)ccc3c2)CC1,.,.,.,.,17,.
SMILES,AHR act,rCAG binder,ADAM17 inh,ADAM10 inh,NR3A LBD binder,proKLK7 act
COc1ccc2[nH]c(=O)c(-c3noc(-c4ccccc4)n3)cc2c1,.,.,.,.,.,.
CC(C)(C)c1ccc(-c2nc(C#N)c(NCCCn3ccnc3)o2)cc1,.,.,.,.,.,.
O=C(Nc1cccnc1)/C(N=Nc1cccnc1)=C(\O)c1ccccc1,60.9,.,.,.,.,.
Cc1ccc(-c2n[nH]c(=S)n2/N=C/C=C/c2ccccc2[N+](=O)[O-])cc1,.,40,.,.,.,.
CCc1ccc(C(=O)N/N=C/c2cccc3ccccc23)nc1,.,.,.,.,11,.
Cc1cc(C)cc(C(=O)OCCN(C)C2CN(Cc3cn(Cc4cccc(F)c4)nn3)S(=O)(=O)C2)c1 (stereo not drawn),/,.,.,.,/,.
O=C(N=Nc1c(O)[nH]c2ccc([N+](=O)[O-])cc12)c1ccccc1[N+](=O)[O-],.,.,.,.,.,.
COc1ccccc1/C=N/NC(=S)Nc1cccnc1,59,.,.,.,.,.
COc1cc(/C=N/NC(=O)c2ccc(NS(=O)(=O)c3cccs3)cc2)cc(OC)c1O,.,.,.,.,.,.
Nn1c(SCC(=O)Nc2ccc(C(=O)O)cc2)nnc1-c1ccco1,/,.,.,.,/,.
Clc1ccccc1/C=N/NC1=Nc2cccc3cccc1c23,.,.,.,.,19,.
CCOC(=O)Cc1nc(N2CCN(C(=O)C3CCCO3)CC2)c2c(C)c(C(=O)OCC)sc2n1 (stereo not drawn),/,.,.,.,/,.
O=c1oc2ccc3ccccc3c2cc1-c1nnc(-c2cccs2)o1,52.3,.,.,.,.,.
O=C1CC2c3cc(Br)ccc3CCN2C(=O)CN1Cc1ccccc1 (stereo not drawn),/,.,.,.,/,.
O=C(COc1ccc(/C=N/NC(=O)c2ccccc2O)cc1)Nc1ccccc1,.,.,.,.,16,.
Cn1nc(-c2ccc(Cl)cc2)cc1NC(=O)Nc1ccccc1,.,.,.,.,25.6,.
CCOC(=O)CC(=O)CSc1nc(-c2ccccc2)cc(-c2ccccc2)c1C#N,.,.,.,.,.,.
Cc1cccc([C@H]2[C@@H]3C=CCC[C@@H]3C(=O)N2Cc2ccccc2)c1,/,.,.,.,.,.
COc1cc(NS(=O)(=O)c2cc(C(=O)NCCc3ccccn3)ccc2OC)cc(OC)c1,.,.,.,.,10.9,.
CCC(=O)Nc1ccc(Br)cn1,.,.,.,.,233,.
COc1ccc(CCNC(=O)c2ccccc2C(=O)NCCc2ccc(OC)cc2)cc1,.,.,.,.,.,.
Cc1cnc(C(=O)OCC(=O)Nc2cc(Cl)cc(Cl)c2)cn1,.,.,.,.,13,.
